Reference: PubChem BioAssay (NCI)
About 79,000 compounds went through this panel and 15% of them were active in at least one assay; those are over-represented in the sample as a whole. Active and inactive are the calls of the source. Cut-off read from the data, not from the text of the source: active = growth inhibition above about 70%; inactive = the rest.

Key:
[1] = NCI Yeast Anticancer Drug Screen. Data for the rad52 strain (AID 147);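 note: 0% = growth of vehicle-treated control cultures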; settings: S. cerevisiae rad52 mutant growth inhibition, hits give high values
Method in brief: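 Inhibition of yeast growth, referenced to vehicle controls, was the measured output for a strain with defective DNA damage repair.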

[2] = NCI Yeast Anticancer Drug Screen. Data for the wt1 strain (AID 149);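 note: 0% = growth of vehicle-treated wt1 cultures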; settings: S. cerevisiae wt1 strain (SPY 50644) growth inhibition, hits give high values
Method in brief: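 wt1 strain grown with compound or vehicle; inhibition taken from the growth difference.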

[3] = NCI Yeast Anticancer Drug Screen. Data for the rad50EPP+ strain (AID 151);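 note: 0% = growth of vehicle-treated control cultures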; settings: S. cerevisiae rad50 mutant strain, hits give high values
Method in brief: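 Genetically defined yeast (rad50EPP+, DNA damage repair alteration) is grown with compound, and inhibition of growth is expressed relative to vehicle-treated controls.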

[4] = NCI Yeast Anticancer Drug Screen. Data for the mgt1 strain (AID 153); settings: S. cerevisiae mgt1 mutant growth inhibition, hits give high values
Method in brief: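 In the mgt1 strain, test compounds were added and growth inhibition was determined relative to vehicle-treated controls.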

[5] = NCI Yeast Anticancer Drug Screen. Data for the rad50 strain (AID 155);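 note: 0% = growth of vehicle-only cultures of the same strain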; settings: S. cerevisiae rad50 strain growth inhibition, hits give high values
Method in brief: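 DNA repair mutant yeast, compound exposure, growth read-out; inhibition is taken relative to vehicle.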

[6] = NCI Yeast Anticancer Drug Screen. Data for the mec2-1 strain (AID 157); settings: S. cerevisiae mec2-1 strain, hits give high values
Method in brief: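 Each compound was tested on mec2-1 yeast, a strain altered in DNA damage repair or cell cycle control. Growth inhibition is reported relative to vehicle.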

[7] = NCI Yeast Anticancer Drug Screen. Data for the rad14 strain (AID 159);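 note: 0% = growth of vehicle-treated control cultures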; settings: S. cerevisiae rad14 strain growth inhibition, hits give high values
Method in brief: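 DNA repair-defective yeast, compound-exposed; % growth inhibition derived by comparison with vehicle-treated controls.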

[8] = NCI Yeast Anticancer Drug Screen. Data for the sgs1 mgt1 strain (AID 161);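 note: 0% = growth of cultures given vehicle only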; settings: S. cerevisiae sgs1 mgt1 strain, hits give high values
Method in brief: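 Test agents were incubated with a DNA-repair-mutant yeast strain. Growth was then read and compared against vehicle-treated controls.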

[9] = NCI Yeast Anticancer Drug Screen. Data for the CLN2oe strain (AID 163);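 note: 0% = growth of vehicle-only control cultures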; settings: S. cerevisiae CLN2oe strain, hits give high values
Method in brief: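 First, the altered yeast strain was treated with each compound; second, its growth was measured; finally, inhibition was derived by comparison with vehicle controls.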

[10] = NCI Yeast Anticancer Drug Screen. Data for the cln2 rad14 strain (AID 165);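 note: 0% = growth equal to vehicle treated cultures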; settings: S. cerevisiae cln2 rad14 strain, hits give high values
Method in brief: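 Test compounds were added to cln2 rad14 yeast cultures; inhibition of growth was then determined by comparison with vehicle treatment.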

[11] = NCI Yeast Anticancer Drug Screen. Data for the bub3 strain (AID 167); settings: S. cerevisiae bub3 mutant strain, hits give high values
Method in brief: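 In this screen, a yeast mutant lacking normal mitotic checkpoint function is challenged with compound. Relative growth versus vehicle gives the inhibition value.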

[12] = NCI Yeast Anticancer Drug Screen. Data for the wt2 strain (AID 169);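 note: 0% = growth of vehicle-treated yeast cultures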; settings: S. cerevisiae wt2 strain growth inhibition, hits give high values
Method in brief: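 The panel's yeast strains carry defined changes in DNA repair or cell cycle genes. Each strain is grown with compound, and growth loss is scored relative to vehicle.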

[13] = NCI Yeast Anticancer Drug Screen. Data for the sgs1 strain (AID 173);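 note: 0% = growth of vehicle-only control cultures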; settings: S. cerevisiae sgs1 mutant, hits give high values
Method in brief: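 Vehicle-treated cultures served as reference for growth inhibition of a yeast strain altered in DNA damage repair or cell cycle control after compound exposure.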

[14] = NCI Yeast Anticancer Drug Screen. Data for the mlh1 rad18 strain (AID 175); settings: S. cerevisiae mlh1 rad18 strain growth inhibition, hits give high values
Method in brief: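 Inhibition values reflect reduced growth of mutant yeast versus vehicle-treated controls following compound exposure; the mutations affect DNA damage repair.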

[15] = NCI Yeast Anticancer Drug Screen. Data for the rad18 strain (AID 177); settings: S. cerevisiae rad18 mutant growth inhibition, hits give high values
Method in brief: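 Steps: expose repair-mutant yeast to compound; measure growth; express as inhibition relative to vehicle control.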

[16] = at 5.0 µM (retest, dose inferred, filed as 0.5)
[17] = at 50.0 µM (retest, dose inferred, filed as 5.0)

Measured: growth inhibition

O=[n+]1c2ccccc2n([O-])c2cc(Br)ccc21
active: [1]; at 1.2 µM 94% | [1]; at 3.7 µM 98% | [1]; at 11.0 µM 98% | [1]; at 33.0 µM 98% | [1]; at 100.0 µM 98% | [2]; at 11.0 µM 82% | [2]; at 33.0 µM 99% | [2]; at 100.0 µM 98% | [3]; at 1.2 µM 96% | [3]; at 3.7 µM 98% | [3]; at 11.0 µM 99% | [3]; at 33.0 µM 99% | [3]; at 100.0 µM 97% | [4]; at 33.0 µM 99% | [4]; at 100.0 µM 98% | [5]; at 1.2 µM 86% | [5]; at 3.7 µM 97% | [5]; [16] 96% | [5]; at 11.0 µM 98% | [5]; at 33.0 µM 99% | [5]; [17] 98% | [5]; at 50.0 µM 99.2% | [5]; at 100.0 µM 97% | [6]; [16] 85% | [6]; at 11.0 µM 92% | [6]; at 33.0 µM 99% | [6]; [17] 99% | [6]; at 50.0 µM 99.3% | [6]; at 100.0 µM 98% | [7]; at 11.0 µM 95% | [7]; at 33.0 µM 100% | [7]; at 100.0 µM 98% | [8]; [17] 99% | [8]; at 50.0 µM 99.2% | [9]; at 33.0 µM 99% | [9]; at 100.0 µM 98% | [10]; [17] 99% | [10]; at 50.0 µM 94.6% | [11]; at 11.0 µM 96% | [11]; at 33.0 µM 99% | [11]; [17] 99% | [11]; at 50.0 µM 99.4% | [11]; at 100.0 µM 99% | [12]; at 11.0 µM 99% | [12]; at 33.0 µM 100% | [12]; at 100.0 µM 98% | [13]; at 11.0 µM 97% | [13]; at 33.0 µM 99% | [13]; at 100.0 µM 98% | [14]; [16] 87% | [14]; [17] 98% | [14]; at 50.0 µM 99.2% | [15]; at 1.2 µM 84% | [15]; at 3.7 µM 92% | [15]; at 11.0 µM 98% | [15]; at 33.0 µM 99% | [15]; at 100.0 µM 98%
inactive: [2]; at 1.2 µM 7% | [2]; at 3.7 µM 43% | [4]; at 1.2 µM 5% | [4]; at 3.7 µM 5% | [4]; at 11.0 µM 51% | [6]; at 1.2 µM 18% | [6]; at 3.7 µM 52% | [7]; at 1.2 µM 36% | [7]; at 3.7 µM 56% | [8]; [16] 66% | [9]; at 1.2 µM 6% | [9]; at 3.7 µM 9% | [9]; at 11.0 µM 38% | [10]; [16] 19% | [11]; at 1.2 µM 42% | [11]; at 3.7 µM 63% | [11]; [16] 63% | [12]; at 1.2 µM 47% | [12]; at 3.7 µM 69% | [13]; at 1.2 µM 34% | [13]; at 3.7 µM 39%
